Assay outcomes (PubChem)
Compounds with a hit are over-represented: about 1.1% of the library has one in this group of screens.
HTR5A inv ctr: counter-screen for OPRM1-OPRD1 inverse agonists: human HTR5A inverse agonism; P47898; HTR5A cell line, luminescence; inhibition, % at 9.3 µM; 340,000 tested, 0.083% active; AID 504634; in the data active means inhibition mostly above about 23%, no sharp cut-off; inactive means mostly below about 18%;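 further: 0% = cells with DMSO and 100% = no-cell wells with DMSO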
MOR-DOR ag: agonists of human mu-delta opioid receptor heterodimerization | cells, OPRM1-OPRD1 heterodimerization, luminescence | P35372+P41143 | activation, % at 9.3 µM | 340,000 tested, 0.3% active; in the data active means activation above about 18%;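 further: 0% = vehicle-treated cells and 100% = reference agonist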
HTR5A ag: HTR5A agonism, opioid heterodimer counter-screen; 340,000 tested, 0.61% active; HTR5A agonist assay, luminescence, cell-based; activation, % at 9.3 µM; P47898; AID 504692; in the data active means activation mostly above about 9.5%, no sharp cut-off; inactive means mostly below about 7.6%;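 further: 0% = cells with vehicle only and 100% = reference agonist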
MOR-DOR inv ag: mu-delta opioid heterodimer inverse agonism; 340,000 tested, 0.21% active; inhibition, % at 9.3 µM; cell-based MOR-DOR heterodimer luminescence; P35372+P41143; in the data active means inhibition above about 22%, passing the limit was not always enough;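 further: 0% = cells with DMSO and 100% = wells without cells with DMSO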
MOR-DOR inv conf: OPRM1-OPRD1 heterodimer inverse agonism, confirmation; inhibition, % at 9.3 µM; 580 tested, 20% active; shares compounds with MOR-DOR inv ag; cells expressing OPRM1/OPRD1 heterodimer, luminescence; in the data active means inhibition above about 32%;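 further: 0% = cells with DMSO and 100% = wells lacking cells with DMSO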
HTR5A inv ctr2: inverse agonist of human HTR5A in OPRM1-OPRD1 counter-screen | shares compounds with MOR-DOR inv ag | HTR5A-expressing cells, luminescence, inverse agonism | inhibition, % at 9.3 µM | 580 tested, under 10 active; call rule not given here;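 further: 0% = cells with DMSO and 100% = no-cell wells with DMSO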
* hit, by the source's call; i = inactive; x = not tested or not shown.

SMILES	HTR5A inv ctr	MOR-DOR ag	HTR5A ag	MOR-DOR inv ag	MOR-DOR inv conf	HTR5A inv ctr2
O=[N+]([O-])c1ccc(COc2cccc3cccnc23)cc1	9.4	-1.0	-2.5	4.3	x	x
O=C(COC(=O)c1cc(S(=O)(=O)NCc2ccccc2)ccc1O)c1cc2ccccc2o1	8.7	-7.6	-3.2	40.5*	-208.5	-7.5
CN(c1ccc(C(=O)N2CCN(Cc3ccccc3)CC2)cc1)S(=O)(=O)c1ccccc1	20.4	1.7	-7.7	-12.5	x	x
C[n+]1c2n(c3ccccc31)N=C(c1cc(C(C)(C)C)c(O)c(C(C)(C)C)c1)CS2	19.1	-6.2	-0.9	31.8*	50.6*	16.5
CC(C)OC(=O)C(=O)NNc1ccccc1	8.2	-3.4	-3.0	24.0*	4.1	3.1
COc1ccc2ccccc2c1CNC(C)c1ccccc1 (stereo not drawn)	-5.8	-3.0	1.6	13.7	x	x
O=C(NC1CCCN(CCc2ccccc2)C1)c1c[nH]c2ccccc12 (stereo not drawn)	-7.5	-1.8	2.2	8.9	x	x
O=C(OCC(=O)c1ccc(Cl)cc1Cl)c1ccccn1	-3.7	-12.2	1.3	50.4*	i	-70.8
CC(=O)OCC1(C)CN(c2ccccc2)N(C(C)=O)C1=O (stereo not drawn)	10.9	-8.1	-4.6	39.9*	-52.0	-202.4
O=C(Nc1c(C(=O)c2ccccc2)oc2ccccc12)c1cc(-c2ccccc2O)n[nH]1	-8.5	-2.9	0.6	15.1	x	x
Cc1ccc(N=C2C(=O)Nc3ccc(Br)cc32)cc1	5.6	-5.2	-1.6	23.8	x	x
CCC(C)C(=O)Nc1nnc(SCC(=O)Nc2ccccc2F)s1 (stereo not drawn)	16.1	-0.6	7.2	3.0	x	x
Cn1c(=O)[nH]c(=O)c2c1nc(Br)n2C/C=N/Nc1ccccc1	-5.7	-7.2	2.1	35.3*	i	-26.1
CCCCCC(=O)NNC(=S)NC(=O)c1ccccc1[N+](=O)[O-]	-3.0	-5.8	-8.5	30.0*	-140.2	10.6
Cc1ccc(C(=O)COC(=O)CNC(=O)c2ccc(Br)o2)cc1[N+](=O)[O-]	23.3	-10.7	-5.1	54.2*	-64.5	5.5
CCCCC(=O)NC(=S)Nc1nnn(CCC)n1	29.8	-7.7	-7.1	37.2*	21.9	-6.9
COc1cc(SC)ccc1C(=O)NC1CCCCC1	-2.7	-2.1	0.5	12.8	x	x
O=S(=O)(c1ccc2c(c1)OCCO2)N1CCNCC1	3.1	-0.6	-1.1	3.5	x	x
Cn1cnc([N+](=O)[O-])c1S(=O)(=O)c1cccc(Cl)c1	16.4	-4.0	-2.6	28.8*	-19.6	-90.4
Cc1ccc(S(=O)(=O)CC(C)N2CCOCC2)c(S(=O)(=O)CC(C)N2CCOCC2)c1 (stereo not drawn)	12.4	-3.0	-5.2	14.5	x	x
COc1ccc(-n2c(Cc3cccn3C)nnc2SCC(=O)Nc2cccc(OC)c2)cc1	4.8	-0.2	-1.8	0.9	x	x
O=C(Nc1cccc(O)c1)c1ccc(NC(=O)c2cccs2)cc1	17.6	-2.5	4.7	13.0	x	x
COc1ccc(-c2nc(=S)c3c(n2Cc2cccnc2)CC(C)(C)OC3)cc1	-23.3	-6.5	0.8	33.1*	42.2*	4.7
Cc1ccc(C)c(S(=O)(=O)N=Nc2c(O)[nH]c3ccccc23)c1	23.3	-8.3	-8.4	45.8*	18.6	8.6
O=C(Nc1nccs1)c1c(O)c2c([nH]c1=O)CCCC2	11.0	-2.2	-3.5	11.4	x	x
SMILES	HTR5A inv ctr	MOR-DOR ag	HTR5A ag	MOR-DOR inv ag	MOR-DOR inv conf	HTR5A inv ctr2
Cc1ccc(-c2cc3c(nn2)-c2ccccc2C3=O)cc1	-2.9	-18.6	1.1	98.7*	-24.8	-5.1
Cc1cccc2sc(N(CCCN(C)C)C(=O)c3ccc(S(=O)(=O)N4CCc5ccccc5C4)cc3)nc12	-12.9	18.0	3.5	-102.4	x	x
COc1ccc(CNC(=S)Nc2ccc(S(N)(=O)=O)cc2)cc1	-9.6	-0.5	6.6	2.3	x	x
O=C(CN1C(=O)c2ccccc2C1=O)NCC(=O)OCC(=O)c1cccc([N+](=O)[O-])c1	1.4	-14.9	-1.1	72.7*	45.2*	14.5
COc1ccc2[nH]cc(CCNC(=S)NC3CCCC3)c2c1	24.4	-2.0	-2.5	9.1	x	x
CCCN1C(=O)C(=O)c2cc(C)ccc21	25.5	-3.6	1.7	16.5	x	x
COc1ccc(-c2csc3ncnc(N4CCN(c5cccc(C)c5C)CC4)c23)cc1	-7.4	-7.4	0.6	40.0*	-175.8	-10.6
CC(C)C(=O)NCCc1nc2ccccc2n1CCCOc1ccc(Cl)cc1	11.7	0.2	-3.9	-1.0	x	x
N#C/C(=C\c1ccc(O)c(O)c1)C(=O)c1ccc(O)c(O)c1	-34.1	-0.7	9.6	3.7	x	x
COc1ccc(C(=O)Cc2nnc(C)s2)c(OC)c1	18.7	-12.5	-6.0	77.6*	37.0*	8.8
